Data on nine molecules can be found in PubChem BioAssay (NCI).

Compounds without any hit were thinned out: in the full panel of roughly 83,000, 20% have a hit.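 Growth was measured after 48 h exposure to one concentration of compound in 96-well plates. Values under 10 count as active.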 Values without a mark were called inactive. Calls of active or inactive are those of the source.

Test systems include SK-MEL-2 melanoma; EKVX NSCLC; SN12C renal; UO-31 renal; TK-10 renal; ACHN renal; CAKI-1 renal; A498 renal; CCRF-CEM leukemia; MOLT-4 leukemia.
Assay in all cases: NCI-60 one-dose screen, 48 h (100 = growth as untreated, 0 = no growth, -100 = all killed)
Conditions in all cases: 10 µM unless noted

For the molecule `COc1ccc(/C=C\c2cc(OC)c(OC)c(OC)c2)cc1OC(=O)c1cccc(Cn2cc(CCOC(=O)c3cccc(Cn4nnc5c4C(=O)c4ccccc4C5=O)c3)nn2)c1`, the growth in the assay on SK-MEL-2 melanoma was 50.9%; in the assay with EKVX NSCLC, 58.3%; in the assay on SN12C renal, 18.9%; with UO-31 renal, 36.6%; in the assay with TK-10 renal, 76.4%; in the assay on ACHN renal it was 17.2%. Further, the growth in the assay on CAKI-1 renal is 31.2%; in the assay on A498 renal it was -4.1% (active); in the assay on CCRF-CEM leukemia, 8.91% (active); in the assay with MOLT-4 leukemia it was 20.7%.

Turning to `c1cc(C2=N[C@@H]3c4ccccc4C[C@@H]3O2)nc(C2=N[C@@H]3c4ccccc4C[C@@H]3O2)c1`, the growth was 103% in the assay on SK-MEL-2 melanoma; 89.4% in the assay on EKVX NSCLC; 97% in the assay with SN12C renal; 94.6% in the assay on UO-31 renal; 101% with TK-10 renal; 102% in the assay on ACHN renal. The growth in the assay with CAKI-1 renal is 92.4%; in the assay on A498 renal, 102%; in the assay on CCRF-CEM leukemia it was 102%; with MOLT-4 leukemia it was 106%.

Take `O=[N+]([O-])c1cccc(-c2nc3sccn3c2-c2ccnc(NCCCNS(=O)(=O)c3ccc(Cl)cc3)n2)c1`: the growth with SK-MEL-2 melanoma was 45.3%; in the assay on EKVX NSCLC it was 50.9%; in the assay with SN12C renal, 53.8%; in the assay on UO-31 renal it was 22.2%; in the assay with TK-10 renal it was 117%; in the assay on ACHN renal it was 47.8%. In addition, the growth was 43.8% in the assay with CAKI-1 renal, 68% in the assay with A498 renal, 16.7% with CCRF-CEM leukemia and 13.7% in the assay on MOLT-4 leukemia.

Take `C/C(=N/NC(=S)Nc1ccccc1)c1nc2ccc(Cl)cc2[nH]1`: the growth in the assay with SK-MEL-2 melanoma is -93.6% (active); with EKVX NSCLC, -23.6% (active); in the assay on SN12C renal it was -37.4% (active); with UO-31 renal it was -35.5% (active); in the assay on TK-10 renal, -39.1% (active); in the assay on ACHN renal, 7.65% (active). For the same molecule, the growth in the assay with CAKI-1 renal was 9.36% (active); with A498 renal, -81.4% (active); in the assay on CCRF-CEM leukemia it was 1.46% (active); in the assay with MOLT-4 leukemia, -16.7% (active).

For the molecule `CCN(CC)CCOc1ccc(/C(=C(/C)c2ccccc2)c2ccc(OC(C)=O)cc2)cc1`, the growth in the assay on SK-MEL-2 melanoma was 121%; in the assay on EKVX NSCLC, 95.6%; in the assay with SN12C renal, 93.6%; with UO-31 renal it was 80.4%; with TK-10 renal, 111%; in the assay with ACHN renal, 111%. Further, the growth in the assay on CAKI-1 renal is 90.8%; with A498 renal, 73.6%; in the assay with CCRF-CEM leukemia, 94.3%; with MOLT-4 leukemia it was 106%.

Regarding `CCCCC(CC)OC(=O)C(Br)CC` (stereo not given), the growth was 100% in the assay with SK-MEL-2 melanoma; 105% in the assay with EKVX NSCLC; 115% with SN12C renal; 93.6% with UO-31 renal; 103% in the assay with TK-10 renal; 109% in the assay on ACHN renal. Also, the growth is 99% in the assay with CAKI-1 renal, 97.4% in the assay on A498 renal, 109% with CCRF-CEM leukemia and 95.4% in the assay with MOLT-4 leukemia.

For the molecule `Cc1nc2ncccc2nc1Nc1ccc(S(=O)(=O)Nc2cncs2)cc1`, the growth with SK-MEL-2 melanoma is 103%; in the assay with EKVX NSCLC, 88.2%; in the assay on SN12C renal it was 82.7%; with UO-31 renal, 58.8%; in the assay on TK-10 renal, 101%; in the assay on ACHN renal, 99.7%. Besides, the growth in the assay with CAKI-1 renal was 84.1%; with A498 renal, 118%; in the assay with CCRF-CEM leukemia, 100%; in the assay on MOLT-4 leukemia, 99.4%.

On to `COc1ccc(/C=N\NC(=O)CN2CCN(c3cc4c(cc3F)c(=O)c(C(=O)N/N=C/c3ccc(OC)c(OC)c3)cn4C3CC3)CC2)cc1OC`, for which the growth in the assay with SK-MEL-2 melanoma was -24.8% (active); in the assay with EKVX NSCLC, 55%; in the assay on SN12C renal, -8.5% (active); with UO-31 renal it was 85%; in the assay with TK-10 renal, 65.1%; with ACHN renal it was 102%. The growth in the assay on CAKI-1 renal is 88.2%; in the assay on A498 renal, 89.1%; in the assay with CCRF-CEM leukemia, 9.85% (active); with MOLT-4 leukemia, 5.8% (active).

As to `COc1cc2c(cc1OCCCCCn1c3ccccc3c3ccccc31)N=C[C@@H]1CCCN1C2=O`, the growth is -65.7% (active) in the assay with SK-MEL-2 melanoma; 46.6% in the assay on EKVX NSCLC; -54.8% (active) in the assay on SN12C renal; -75.8% (active) in the assay with UO-31 renal; -37.8% (active) in the assay with TK-10 renal; -63% (active) in the assay with ACHN renal. The growth is 38.3% with CAKI-1 renal, -51.8% (active) with A498 renal, -0.543% (active) in the assay with CCRF-CEM leukemia and -39.9% (active) with MOLT-4 leukemia.
